Results filed as inconclusive are left out. Calls of active or inactive are those of the source. Calls follow the shape of the dose curve; as a rule, active = well fitted inhibition curve with a large enough effect; inconclusive = small, poorly fitted or top-dose-only effect; inactive = flat fitted curve, though single readings scatter. Square brackets hold non-standard residues; d marks the D form. Peptide text beside a SMILES is read from it. * marks the point of attachment. Dolaproine = CO[C@@H]([C@@H]1CCCN1)[C@@H](C)C(=O)O; Dil = CC[C@H](C)[C@H](NC)[C@@H](CC(=O)O)OC; X1 = C[C@@H](N*)[C@@H](O)c1ccccc1; NMeV = CN[C@H](C(=O)O)C(C)C
test: Identification of antibody-drug conjugate (ADC) payloads which are substrates of ATP-binding cassette drug efflux transporters: ABCG2-H460-MX20 cell line with Ko143; settings: H460-MX20 (ABCG2) + Ko143, CellTiter-Glo viability, 48 h; series mostly up to 28.7 µM
Source text: Antibody-drug conjugates (ADCs) feature an antibody recognizing a specific protein joined to a potent toxic payload. Numerous antibody-drug conjugates have received FDA approval; however, clinical resistance arises. Resistance mechanisms include decreased expression or mutation of the antibody target, impaired payload release, or increased expression of ATP-binding cassette (ABC) efflux transporters associated with multidrug resistance. We therefore sought to characterize the interaction of ABC multidrug transporters with ADC payloads. We performed a high-throughput screen with 27 common ADC payloads using cells lines expressing ABC transporters P-glycoprotein (P-gp, encoded by ABCB1) or ABCG2 (encoded by ABCG2). Confirmatory assays were also performed using cells transfected to express P-gp, ABCG2, or MRP1 (encoded by ABCC1). Several commonly used ADC payloads were substrates of P-gp, including calicheamicin gamma1, monomethyl auristatin E, DM1, and DM4. All the pyrrolobenzodiazepines tested - SJG136, SGD-1882, SG2057, and SG3199 - were substrates of P-gp, ABCG2, and MRP1. […] These findings highlight the risk of transporter-mediated resistance with certain ADC payloads and underscore the importance of selecting payloads that evade ABC transporter recognition in future ADC development.
HEK-293 cells were transfected with empty vector (pcDNA) or vector containing the human ABCB1 (MDR-19), ABCG2 (R-5), or ABCC1 gene (MRP1) and were maintained in EMEM with 2 mg/mL G418 added to maintain transporter expression. The HeLa derivative KB-3-1 and the P-gp overexpressing KB-8-5-11 subline were maintained in DMEM; KB-8-5-11 additionally received 100 ng/mL colchicine. H460 parental cells were obtained from the Division of Cancer Treatment and Diagnosis Tumor Repository, National Cancer Institute at Frederick, MD and were cultured in RPMI. The ABCG2 expressing subline H460 MX20 was generated by selecting H460 cells in 20 nM mitoxantrone. Media in all cases was supplemented with 10% FBS and 1% penicillin-streptomycin. We explored 27 common ADC payloads, in two orthogonal, paired cell line sets-a drug selected and transfected set for each transporter--to identify substrates of the ABC transporters P-gp and ABCG2. Compounds were sourced from Levena Biopharma (San Diego, CA), Selleck Chem (Houston, TX), ChemieTek (Indianapolis, IN), or Microsource Discovery Systems (Gaylordsville, CT). Screening was performed as previously described. Briefly, cells were plated at a density of 500 cells/well in 1536 well plates with compounds added using a 1536-head pin tool (Kalypsys, San Diego CA). Cells were incubated with cytotoxic drugs and processed with CellTiter Glo reagent (Promega, Madison, WI) to determine viability after 48 hours. P-gp substrates were identified by comparing compound activity between paired sets of low-expressing (sensitive) and over-expressing (resistant) cell lines.

Structure (SMILES) | Potency
CC[C@H](C)[C@@H]([C@@H](CC(=O)N1CCC[C@H]1[C@H](OC)[C@@H](C)C(=O)N[C@H](C)[C@@H](O)c1ccccc1)OC)N(C)C(=O)[C@@H](NC(=O)[C@H](C(C)C)N(C)C)C(C)C | 6710 nM (active)
COc1cc2cc(C(=O)N3C[C@@H](CCl)c4c3cc(O)c3ccccc43)[nH]c2c(OC)c1OC | 1.9 nM (active)
CC[C@@]1(O)C(=O)OCc2c1cc1n(c2=O)Cc2cc3ccccc3nc2-1 | 238 nM (active)
COc1cccc2c1C(=O)c1c(O)c3c(c(O)c1C2=O)C[C@@](O)(C(=O)CO)CC3OC1CC(N2CCOC(OC)C2)C(O)C(C)O1 (stereo partly drawn) | 9.5 nM (active)
CC[C@H](C)[C@H](NC(=O)[C@H]1CCCCN1C)C(=O)N(C)[C@H](C[C@@H](OC(C)=O)c1nc(C(=O)N[C@@H](Cc2ccccc2)C[C@H](C)C(=O)O)cs1)C(C)C | inactive
CC[C@H](C)[C@@H]1NC(=O)CNC(=O)[C@H]2Cc3c([nH]c4cc(O)ccc34)S(=O)C[C@H](NC(=O)CNC1=O)C(=O)N[C@@H](CC(N)=O)C(=O)N1C[C@H](O)C[C@H]1C(=O)N[C@@H]([C@@H](C)[C@@H](O)CO)C(=O)N2 (stereo partly drawn) | 533 nM (active)
CC[C@H](C)[C@@H]([C@@H](CC(=O)N1CCC[C@H]1[C@H](OC)[C@@H](C)C(=O)N[C@H](C)[C@@H](O)c1ccccc1)OC)N(C)C(=O)[C@@H](NC(=O)[C@@H](NC)C(C)C)C(C)C (H-[NMeV]V[Dil][Dolaproine]-X1) | inactive
CC[C@H](C)[C@H](NC(=O)[C@H]1CCCCN1C)C(=O)N(C)[C@H](C[C@@H](OC(C)=O)c1nc(C(=O)O)cs1)C(C)C | inactive

Source: PubChem BioAssay AID2061319 (National Center for Advancing Translational Sciences (NCATS), 2025)
